In the library only some 21% were active in any assay of this set; here they are far more common.
Cycloheximide cs: counter-screen for Shiga toxin inhibitors: cycloheximide protein synthesis inhibition; cell reporter, cycloheximide protein synthesis inhibition counterscreen; hit rate 12% among 300,000; max response, %; in the data active = max response mostly above about 13%, no sharp cut-off; inactive = mostly below about 14%; also: read at 38.3 µM for the half of the compounds with a filed dose; 0% is about no effect
Pf growth 48h: P. falciparum growth inhibition at 48 hours (one generation). P. falciparum luciferase growth in erythrocytes, 48 h. hit rate 5.9% among 310,000. Potency, µM (top dose mostly 28.7 µM), inactives show at the top dose activity change, negative = inhibition, most hits filed as inhibitors; also: potency is read from the fitted curve at half-maximal effect; % is scaled to controls: 0 for no effect and ±100 for the full control effect
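First compound was added to culture medium, then infected red cells at 0.1% parasitemia and 2% hematocrit (final). After incubation at 37 C under 5% CO2, luciferase detection reagent was dispensed and light output recorded.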
AMA1 RON2 block: AMA1-RON2 (P. falciparum) interaction inhibition | AlphaScreen AMA1-biotinylated RON2 peptide binding | Potency, µM (highest dose often 58.2 µM), for inactives: at the top dose activity change, negative = inhibition, actives largely listed as inhibitors | hit rate 0.2% among 360,000 | AID 720542;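 also: potency is read from the fitted curve at half-maximal effect; 0% = vehicle wells and -100% = peptide control; nearly all actives have a fitted effect of over 45% in size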
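AMA1 (3D7) with his tag at 25 nM final met compounds first, then biotinylated RON2 peptide at 25 nM; detection used donor plus acceptor beads, 10 µg/mL apiece, read by AlphaScreen after 30 min at room temperature.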
Pf growth 96h: inhibits malaria parasite growth, 96 h; P. falciparum luciferase reporter growth, 96 h; Potency, µM (top dose mostly 28.7 µM), for the others: at the highest dose activity change, negative = inhibition, usual class: inhibitors; hit rate 6.9% among 320,000; AID 504834; also: potency is read from the fitted curve at half-maximal effect; % is scaled to controls: 0 for no effect and ±100 for the full control effect
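Delayed-death screen, second-generation endpoint: infected erythrocytes, 2% hematocrit, 0.05% parasitemia final; 96 hours at 37 C, 5% CO2; luciferase detection reagent; luminescence decrease equals reduced growth.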
HCV inh: HCV inhibition; Huh7.5.1 HCVcc-Cre infection, luciferase reporter, 44 h; Potency, µM (highest dose often 41.8 µM), without a hit: at the highest dose activity change, negative = inhibition, hits mostly inhibitors; hit rate 3.4% among 340,000; AID 651820; also: potency is read from the fitted curve at half-maximal effect; % is scaled to controls: 0 for no effect and ±100 for the full control effect
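Antiviral activity was scored by luciferase reporter output from cells infected with HCVcc-Cre (~0.5 moi) in presence of compound, 44 h infection period, cells seeded 1,000/well 4 h prior.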
Shiga inhibitor: inhibitors of Shiga toxin in Vero cells | Vero cells, Shiga toxin protein synthesis inhibition reporter | inhibition, % at 38.7 µM | hit rate 9.2% among 290,000 | AID 2315; in the data active = inhibition mostly above about 28%, no sharp cut-off; inactive = mostly below about 43%; also: 0% is about no effect
Active calls of the source: *; ? = inconclusive; nt = no result shown; [ ] = dose if it differs, or a comment. Unless noted, calls follow the shape of the dose curve; as a rule, active = well fitted curve in the direction sought with a large enough effect; inconclusive = small, poorly fitted or top-dose-only effect, or another doubt; inactive = no such curve, though single readings can be large; an effect the other way counts as inactive or inconclusive.

SMILES | Cycloheximide cs | Pf growth 48h | AMA1 RON2 block | Pf growth 96h | HCV inh | Shiga inhibitor
O=C(Nc1nnc(Cc2ccccc2F)s1)c1ccccc1Cl | 9 | 37% | 8% | -7% | 7% | 16
CCOC(=O)/C(=C/C=C1\Sc2ccccc2N1CC)C(C)=O | 6 | ? | -12% | 46% | ? | 14
O=C(Nc1cc2c(cc1Cl)OCCO2)c1ccco1 | 28* | 214% | 11% | 229% | -1% | 93*
Cc1ccc2c(c1)N=C(c1ccc(Cl)cc1)CO2 | 53* | nt | 4% | 68% | -12% | 56*
CN1CCc2c(sc3nc(NN)n(Cc4ccccc4)c(=O)c23)C1 | 8 | 3.7µM* | 38% | 2.1µM* | ? | -3
Cc1ccc(NC(=O)C2COc3ccccc3O2)nc1 (stereo unspecified) | 40* | nt | 1% | ? | 21% | 56
CNC(=O)CC1C(=O)N(C)C(=S)N1NC(=O)c1ccccc1 (stereo unspecified) | -2 | 0% | 57% | ? | 12% | -5
CCOc1ccccc1N1CCN(CC(=O)N(C)CC(=O)Nc2ccccc2CC)CC1 | nt | nt | -7% | nt | nt | nt
O=C(N/N=C/c1c(O)n(Cc2ccccc2)c(=O)[nH]c1=O)c1ccncc1 | -1 | ? | 19% | 11% | -4% | 2
COC(=O)/C(C#N)=C1/C=Cc2ccccc2N1 | 34* | 71% | -19% | 79% | 8% | 68*
Cc1nc(NCc2cccnc2)c2c3c(sc2n1)CCCC3 | -3 | ? | -8% | -52% | 7.1µM* | -17
CC(C)/C=C/C(=O)N1CCCC(N2CCN(c3ccccc3F)CC2)C1 (stereo unspecified) | -4 | -2% | -2% | ? | -12% | -7
O=C(N/N=C/C(Cl)=C/c1ccc([N+](=O)[O-])cc1)C(=O)Nc1ccc(C(=O)O)cc1 | 1 | 12µM* | 46% | ? | -20% | -2
CC1Cc2ccccc2N1S(=O)(=O)c1cccc(C(=O)Nc2cccnc2)c1 (stereo unspecified) | -2 | 8.3µM* | 6% | ? | ? | -5
C=CC[C@@H](CC(=O)N[C@H](CO)Cc1ccccc1)C(=O)NC[C@H](OC(=O)[C@@H](CC=C)Cc1ccc(F)cc1)c1ccccc1 | nt | nt | 20% | nt | ? | nt
c1ccc(CSc2nnc(-c3ccccn3)n2-c2ccccc2)cc1 | 1 | 0% | -8% | nt | 6% | -7
COc1c(Cl)cnn(-c2ccc(C)cc2)c1=O | 25* | ? | -11% | -8% | ? | 66*
Cc1ccccc1C(=O)Nc1cccc(NC(=O)c2ccc(F)cc2)c1 | 10 | -11% | 8% | 10µM* | ? | 28
CC(C)C(c1nnnn1Cc1ccc(F)cc1)N1CCN(C(=O)c2ccco2)CC1 (stereo unspecified) | -3 | ? | -3% | 13µM* | 9% | -13
COc1ccc(N)cc1NC(=O)CN1CCCC1 | -5 | 6% | 2% | 0.12µM* | 14% | nt
CC(C)c1ccc(C(C(C(=O)c2ccccc2)N2CCOCC2)N2CCOCC2)cc1 (stereo unspecified) | nt | nt | 17% | nt | 3% | nt
COc1ccc(SC[C@H](Cc2ccccc2)N2CC[C@@H](C)CCC2=O)cc1 | nt | 12µM* | -2% | ? | ? | nt
C[C@H](CO)N1C[C@H](C)[C@@H](CN(C)S(=O)(=O)c2ccc(-n3cccn3)cc2)OCc2cn(nn2)CCCC1=O | nt | nt | 3% | nt | nt | nt
Cc1nccn1-c1cc(C(C)(C)C)nc2c(-c3ccccc3)cnn12 | 8 | 18% | -4% | -12% | -5% | 15
CC(C)=CCc1c(O)cc(O)c2c1OC(c1ccc(O)cc1)CC2=O (stereo unspecified) | nt | nt | -11% | nt | ? | nt
SMILES | Cycloheximide cs | Pf growth 48h | AMA1 RON2 block | Pf growth 96h | HCV inh | Shiga inhibitor
Cc1c(C(=O)NCc2ccc3c(c2)OCO3)oc2ccc(S(=O)(=O)N3CCCCC3)cc12 | -3 | 10µM* | 3% | ? | ? | -8
O=C(Nc1ccc(S(=O)(=O)NC2=NCCCCC2)cc1)C1COc2ccccc2O1 (stereo unspecified) | -2 | ? | -1% | ? | -8% | -3
Cc1ccccc1-n1c(SC2CCOC2=O)nnc1-c1ccncc1 (stereo unspecified) | 11 | 33% | 6% | 34% | 11% | 8
CCOC(=O)N1CCC(N2Cc3cccc(C(=O)Nc4cc(F)ccc4F)c3C2=O)CC1 | -7 | nt | 0% | -3% | -8% | -16
Cc1ccc(-c2csc(NC(=O)c3ccno3)n2)cc1 | 22* | nt | 9% | 57% | 1% | 21
CC1(C(=O)NS(=O)(=O)c2ccc(C#N)cc2)CCN1C(=O)Cc1ccccc1Cl (stereo unspecified) | nt | nt | -1% | nt | nt | nt
CCOc1ccc(-n2nnnc2-c2nc3ccccc3s2)cc1 | 60* | 2% | -11% | ? | 6% | 138*
COc1cccc(C(=O)Nc2nnc(-c3ccc(OC)cc3OC)s2)c1 | -7 | 12% | 17% | 16% | 10µM* | -2
N/C(=N\OC(=O)c1ccc(F)cc1)c1nonc1N | 48* | 21% | 25% | 25% | -5% | 71*
O=C(Nc1cccc(Cl)c1)N1CCc2ccccc2C1 | 34* | 101% | 0% | ? | ? | 35*
NC1=NC[C@H](Cc2ccc(O)cc2)N1CCc1cccc2ccccc12 | -6 | 3.3µM* | -6% | 1µM* | -2% | -5
COc1ccc(C2CC(c3ccccc3)Oc3cc(C)cc(C)c32)cc1 (stereo unspecified) | 8 | nt | nt | nt | nt | 13
COc1cc(/C=N/NC(=S)NC2CC3CC2C2C=CCC32)ccc1O (stereo unspecified) | 34* | 8.3µM* | 24% | ? | ? | 89
COCCn1c(=S)[nH]c2cc(C(=O)NCCc3ccccc3)ccc2c1=O | 12 | -15% | 50% | 14% | ? | 10
Cc1nn(CC(=O)NC2CCC(C)CC2)c(C)c1[N+](=O)[O-] (stereo unspecified) | nt | 23% | 0% | -6% | 1% | nt
CCN1CCN(Cc2cc(=O)oc3ccc(Cl)cc23)CC1 | 1 | 15% | 18% | -18%[5.75 µM] | -27% | 12
CC(C)OC(=O)N(C)C[C@@H]1OCc2ccccc2-c2c(n(C)c3ccccc23)C(=O)N([C@@H](C)CO)C[C@H]1C | nt | nt | 9% | nt | nt | nt
C=CCOc1cccn2c(N(C)C(=O)c3ccc(OC)cc3)c(CC)nc12 | nt | nt | 17% | nt | nt | nt
COc1cc([N+](=O)[O-])ccc1NC(=O)N1CCCCCC1 | 12 | ? | -7% | -7% | ? | 0
Nc1nc2c(Cl)cc(Cl)cc2s1 | 18 | 20% | 13% | 39% | 4% | 40
CC1CC(C)CN(C(=O)c2ccc3c(=O)n(Cc4ccc5c(c4)OCO5)c(=S)[nH]c3c2)C1 (stereo unspecified) | -2 | -5% | 56% | 7.4µM* | -9% | -13
O=c1cc(CN2CCN(c3ccccc3)CC2)c2ccccc2o1 | nt | nt | -1% | nt | nt | nt
CC(C)c1ccc(CNc2cc(N3CCCC3)ccc2[N+](=O)[O-])cc1 | 14 | 3% | -9% | ? | ? | -9
CCCNC(=O)c1ccc(N2CCC3(CC2)CC(c2cccc(Br)c2)=NO3)c(NC(=O)c2ccccc2)c1 | nt | 9.3µM* | -3% | 12µM* | -23% | nt
CC(C)CNC(=O)COc1ccc(Sc2ccc(OCC(=O)NCC(C)C)cc2)cc1 | -4 | ? | 13% | ? | ? | -12
Cc1cc(N2CCCCC2)nc2ccc(NC(=O)c3ccc(Br)o3)cc12 | 8 | nt | -11% | nt | 4µM* | 22
